The supplement of paper PMC10849652
The full data set covers some 8,800 targets. This sample favours those with a hit. About 0.5% of all pairs of compound and target were hits. Values without a mark were called inactive.

How the values were obtained:
Assay in all cases: log2 fold change, soluble protein after heating vs DMSO (PISA); higher = thermal stabilisation; K562 lysate, 10 uM; active = over 0.2 and 3.5 SD of the protein, either way, in both replicates (recomputed)
vemurafenib = compound: CCCS(=O)(=O)Nc1ccc(F)c(C(=O)c2c[nH]c3ncc(-c4ccc(Cl)cc4)cc23)c1F [vemurafenib]
Outline: (§1)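 Quantification was by TMTpro 16plex LC-MS/MS with equalised channel sums, applied to the supernatant after 21,000xg for 90 min. Samples were crude K562 extract at 1 mg/mL protein in PBS pH 7.4 with 1 mM MgCl2, treated with 10 μM compound for 30 min, heated for 3 min across 48°C-58°C, pooled and brought to 0.5% NP-40 at 4°C. Values are log-two fold changes in thermal stability relative to solvent controls, from duplicates.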

[1] = compound: CCCS(=O)(=O)Nc1ccc(F)c(C(=O)c2c[nH]c3ncc(Cl)cc23)c1F
Outline: as §1

barasertib = compound: CCN(CCCOc1ccc2c(Nc3cc(CC(=O)Nc4cccc(F)c4)[nH]n3)ncnc2c1)CCOP(=O)(O)O [barasertib]
Outline: as §1

[2] = compound: CC[C@@H]1C(=O)N(C)c2cnc(Nc3ccc(C(=O)NC4CCN(C)CC4)cc3OC)nc2N1C1CCCC1
Outline: as §1

volasertib = compound: CC[C@@H]1C(=O)N(C)c2cnc(Nc3ccc(C(=O)N[C@H]4CC[C@H](N5CCN(CC6CC6)CC5)CC4)cc3OC)nc2N1C(C)C [volasertib]
Outline: as §1

[3] = compound: CCn1c(C(=O)N(C2CC2)C2CC2)cc2c3c(ncn3C)c(Nc3cc(C)n(C)n3)nc21
Outline: as §1

[4] = compound: CCn1cc(-c2ccnc3[nH]c(-c4cccc(CN(C)C)c4)cc23)c(-c2ccc(NC(=O)N(C)C)cc2)n1
Outline: as §1

[5] = compound: CN1CCC(CNc2ccc3ncc(-c4cccc(OC(F)(F)F)c4)n3n2)CC1
Outline: as §1

saracatinib = compound: CN1CCN(CCOc2cc(OC3CCOCC3)c3c(Nc4c(Cl)ccc5c4OCO5)ncnc3c2)CC1 [saracatinib]
Outline: as §1

sotrastaurin = compound: CN1CCN(c2nc(C3=C(c4c[nH]c5ccccc45)C(=O)NC3=O)c3ccccc3n2)CC1 [sotrastaurin]
Outline: as §1

UniProt Q9Y485, sequence (Q9Y485 whole entry, looked up): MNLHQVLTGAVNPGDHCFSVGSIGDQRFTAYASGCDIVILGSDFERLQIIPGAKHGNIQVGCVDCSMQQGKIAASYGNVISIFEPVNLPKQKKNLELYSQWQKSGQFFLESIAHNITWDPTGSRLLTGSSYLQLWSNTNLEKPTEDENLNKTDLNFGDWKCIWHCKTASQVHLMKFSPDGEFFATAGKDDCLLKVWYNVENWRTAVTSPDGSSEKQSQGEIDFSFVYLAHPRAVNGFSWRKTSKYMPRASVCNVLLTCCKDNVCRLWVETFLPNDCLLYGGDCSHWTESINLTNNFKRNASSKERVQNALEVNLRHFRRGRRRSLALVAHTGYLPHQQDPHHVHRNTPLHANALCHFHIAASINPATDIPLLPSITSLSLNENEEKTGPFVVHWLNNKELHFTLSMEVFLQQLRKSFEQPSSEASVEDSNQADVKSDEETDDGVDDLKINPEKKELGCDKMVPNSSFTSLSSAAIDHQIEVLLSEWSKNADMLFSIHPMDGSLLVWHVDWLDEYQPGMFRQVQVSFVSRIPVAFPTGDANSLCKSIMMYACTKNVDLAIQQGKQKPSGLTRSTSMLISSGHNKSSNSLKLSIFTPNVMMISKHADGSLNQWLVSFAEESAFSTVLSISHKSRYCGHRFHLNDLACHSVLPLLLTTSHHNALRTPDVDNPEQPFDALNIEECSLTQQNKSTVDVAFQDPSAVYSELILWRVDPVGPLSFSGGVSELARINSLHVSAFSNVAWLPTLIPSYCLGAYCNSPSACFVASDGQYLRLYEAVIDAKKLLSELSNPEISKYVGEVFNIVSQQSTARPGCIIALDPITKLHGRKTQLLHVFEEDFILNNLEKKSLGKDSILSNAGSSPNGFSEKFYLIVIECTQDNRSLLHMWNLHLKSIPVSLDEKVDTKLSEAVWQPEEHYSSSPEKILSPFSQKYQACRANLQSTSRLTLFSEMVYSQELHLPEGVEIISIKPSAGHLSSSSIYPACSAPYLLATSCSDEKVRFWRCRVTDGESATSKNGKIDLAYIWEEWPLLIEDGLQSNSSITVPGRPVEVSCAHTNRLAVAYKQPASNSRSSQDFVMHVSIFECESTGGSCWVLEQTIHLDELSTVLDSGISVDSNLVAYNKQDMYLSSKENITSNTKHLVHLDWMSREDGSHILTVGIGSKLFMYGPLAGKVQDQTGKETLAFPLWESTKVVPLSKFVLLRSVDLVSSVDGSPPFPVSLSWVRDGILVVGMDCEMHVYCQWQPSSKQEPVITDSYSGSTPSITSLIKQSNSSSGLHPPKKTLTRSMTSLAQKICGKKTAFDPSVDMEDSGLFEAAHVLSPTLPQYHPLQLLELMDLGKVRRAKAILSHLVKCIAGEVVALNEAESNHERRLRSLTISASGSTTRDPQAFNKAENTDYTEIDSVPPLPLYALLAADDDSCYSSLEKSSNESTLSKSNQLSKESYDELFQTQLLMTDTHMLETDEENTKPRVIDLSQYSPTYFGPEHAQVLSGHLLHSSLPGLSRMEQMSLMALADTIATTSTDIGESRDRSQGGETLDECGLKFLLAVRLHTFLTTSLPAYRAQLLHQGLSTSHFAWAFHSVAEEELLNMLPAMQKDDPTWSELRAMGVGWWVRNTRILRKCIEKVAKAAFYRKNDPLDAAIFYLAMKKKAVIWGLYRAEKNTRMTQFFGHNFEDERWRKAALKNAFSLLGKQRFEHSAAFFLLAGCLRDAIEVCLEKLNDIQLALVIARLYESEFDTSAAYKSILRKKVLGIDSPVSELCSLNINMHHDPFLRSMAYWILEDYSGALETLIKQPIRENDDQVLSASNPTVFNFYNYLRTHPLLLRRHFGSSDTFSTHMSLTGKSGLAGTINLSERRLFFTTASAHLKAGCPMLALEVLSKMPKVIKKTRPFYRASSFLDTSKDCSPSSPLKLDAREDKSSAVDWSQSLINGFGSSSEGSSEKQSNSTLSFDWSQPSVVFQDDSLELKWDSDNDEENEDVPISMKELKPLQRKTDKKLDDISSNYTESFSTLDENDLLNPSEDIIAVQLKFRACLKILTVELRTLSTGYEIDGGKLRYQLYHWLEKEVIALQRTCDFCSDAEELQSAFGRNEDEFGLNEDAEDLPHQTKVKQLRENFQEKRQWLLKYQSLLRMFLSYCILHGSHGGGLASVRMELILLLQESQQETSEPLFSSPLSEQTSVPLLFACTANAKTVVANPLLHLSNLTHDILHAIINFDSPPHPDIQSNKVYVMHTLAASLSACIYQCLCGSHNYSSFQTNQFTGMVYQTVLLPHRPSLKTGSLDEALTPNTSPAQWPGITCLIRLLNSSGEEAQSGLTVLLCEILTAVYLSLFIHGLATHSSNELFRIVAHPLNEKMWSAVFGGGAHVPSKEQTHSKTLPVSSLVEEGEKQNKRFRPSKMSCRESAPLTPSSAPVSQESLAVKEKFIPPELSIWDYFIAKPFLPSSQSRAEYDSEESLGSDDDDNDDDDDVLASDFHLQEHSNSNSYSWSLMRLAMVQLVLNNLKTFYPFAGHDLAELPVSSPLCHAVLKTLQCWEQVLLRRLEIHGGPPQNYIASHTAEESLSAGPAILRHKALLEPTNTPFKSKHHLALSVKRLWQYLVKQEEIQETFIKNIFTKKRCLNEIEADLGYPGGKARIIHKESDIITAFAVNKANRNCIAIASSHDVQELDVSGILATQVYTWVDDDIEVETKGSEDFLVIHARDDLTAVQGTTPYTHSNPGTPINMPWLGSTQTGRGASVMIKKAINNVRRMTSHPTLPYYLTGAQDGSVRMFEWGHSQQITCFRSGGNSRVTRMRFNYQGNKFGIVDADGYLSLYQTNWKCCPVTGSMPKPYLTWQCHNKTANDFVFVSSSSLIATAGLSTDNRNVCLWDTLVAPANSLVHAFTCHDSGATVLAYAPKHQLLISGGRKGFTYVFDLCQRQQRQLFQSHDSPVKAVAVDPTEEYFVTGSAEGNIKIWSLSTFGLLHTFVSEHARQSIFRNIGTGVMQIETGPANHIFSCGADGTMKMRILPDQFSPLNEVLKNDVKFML
UniProt P26374, sequence (P26374 whole entry, looked up): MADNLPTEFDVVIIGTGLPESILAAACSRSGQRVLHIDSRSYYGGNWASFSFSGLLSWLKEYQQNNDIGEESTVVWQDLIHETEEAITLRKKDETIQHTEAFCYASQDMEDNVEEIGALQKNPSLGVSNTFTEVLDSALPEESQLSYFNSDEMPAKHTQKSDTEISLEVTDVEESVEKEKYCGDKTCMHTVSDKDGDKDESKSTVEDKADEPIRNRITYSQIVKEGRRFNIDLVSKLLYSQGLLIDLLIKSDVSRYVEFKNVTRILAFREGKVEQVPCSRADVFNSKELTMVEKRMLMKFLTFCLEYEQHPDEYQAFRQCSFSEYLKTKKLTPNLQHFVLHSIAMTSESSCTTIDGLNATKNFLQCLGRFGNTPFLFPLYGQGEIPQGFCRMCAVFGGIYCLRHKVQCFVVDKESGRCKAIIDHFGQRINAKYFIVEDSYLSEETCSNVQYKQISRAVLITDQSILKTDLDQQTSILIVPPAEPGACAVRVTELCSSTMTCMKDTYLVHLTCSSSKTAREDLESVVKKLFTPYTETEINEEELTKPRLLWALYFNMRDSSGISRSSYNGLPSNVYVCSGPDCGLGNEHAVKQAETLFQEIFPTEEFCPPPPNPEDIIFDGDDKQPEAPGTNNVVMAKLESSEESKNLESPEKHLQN
UniProt O75534, sequence (O75534 whole entry, looked up): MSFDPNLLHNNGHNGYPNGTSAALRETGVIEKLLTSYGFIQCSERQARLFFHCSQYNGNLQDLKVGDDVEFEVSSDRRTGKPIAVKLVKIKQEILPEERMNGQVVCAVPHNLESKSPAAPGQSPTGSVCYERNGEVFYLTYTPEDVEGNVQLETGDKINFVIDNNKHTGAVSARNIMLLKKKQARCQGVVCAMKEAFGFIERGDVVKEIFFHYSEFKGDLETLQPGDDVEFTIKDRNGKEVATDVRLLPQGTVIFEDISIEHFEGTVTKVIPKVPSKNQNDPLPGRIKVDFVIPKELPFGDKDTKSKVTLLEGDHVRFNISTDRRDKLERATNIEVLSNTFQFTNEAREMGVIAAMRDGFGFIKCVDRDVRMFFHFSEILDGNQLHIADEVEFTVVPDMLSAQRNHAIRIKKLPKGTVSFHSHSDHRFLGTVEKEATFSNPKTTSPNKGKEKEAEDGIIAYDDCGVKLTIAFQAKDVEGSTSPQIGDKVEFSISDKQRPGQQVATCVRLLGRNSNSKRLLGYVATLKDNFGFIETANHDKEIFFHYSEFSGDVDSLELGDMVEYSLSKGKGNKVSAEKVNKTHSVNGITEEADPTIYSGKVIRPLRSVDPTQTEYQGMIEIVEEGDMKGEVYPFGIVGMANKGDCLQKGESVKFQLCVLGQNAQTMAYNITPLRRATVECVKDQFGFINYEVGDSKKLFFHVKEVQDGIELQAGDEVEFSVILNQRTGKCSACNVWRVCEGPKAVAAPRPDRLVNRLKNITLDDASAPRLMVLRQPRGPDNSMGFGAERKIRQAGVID
UniProt Q92564, sequence (Q92564 whole entry, looked up): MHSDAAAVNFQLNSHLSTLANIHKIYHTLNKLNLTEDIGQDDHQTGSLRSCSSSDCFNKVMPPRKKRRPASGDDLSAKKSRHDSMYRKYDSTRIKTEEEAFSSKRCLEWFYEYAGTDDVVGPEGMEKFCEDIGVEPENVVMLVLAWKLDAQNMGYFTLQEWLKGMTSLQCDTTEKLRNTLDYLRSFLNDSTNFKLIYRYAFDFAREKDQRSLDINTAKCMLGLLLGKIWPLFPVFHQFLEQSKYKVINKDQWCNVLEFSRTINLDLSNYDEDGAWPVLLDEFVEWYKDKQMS
UniProt Q96LJ7, sequence (Q96LJ7 whole entry, looked up): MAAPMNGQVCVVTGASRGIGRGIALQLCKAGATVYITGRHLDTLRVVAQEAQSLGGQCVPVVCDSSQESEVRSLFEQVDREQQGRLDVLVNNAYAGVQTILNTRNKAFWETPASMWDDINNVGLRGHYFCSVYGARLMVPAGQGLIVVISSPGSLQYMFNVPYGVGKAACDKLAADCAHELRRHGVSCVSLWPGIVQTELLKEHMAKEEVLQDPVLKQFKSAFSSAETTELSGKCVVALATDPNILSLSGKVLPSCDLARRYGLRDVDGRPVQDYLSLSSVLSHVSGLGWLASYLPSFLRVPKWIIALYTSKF

| Target | log2 fold change (vemurafenib) | log2 fold change [1] | log2 fold change (barasertib) | log2 fold change [2] | log2 fold change (volasertib) | log2 fold change [3] | log2 fold change [4] | log2 fold change [5] | log2 fold change (saracatinib) | log2 fold change (sotrastaurin) |
| --- | --- | --- | --- | --- | --- | --- | --- | --- | --- | --- |
| CNP (UniProt P09543) | 0.005 | -0.011 | 0.003 | -0.097 | -0.022 | 0.019 | -0.023 | -0.028 | 0.01 | -0.008 |
| DCUN1D4 isoform 3 (UniProt Q92564) | 0.066 | 0.075 | -0.027 | -0.321 (active) | 0.049 | -0.02 | -0.036 | 0.02 | 0.005 | 0.028 |
| CIP2A (UniProt Q8TCG1) | 0.036 | 0.019 | 0.153 | 0.001 | -0.086 | 0.037 | -0.07 | -0.075 | 0.009 | 0.014 |
| CTPS2 (UniProt Q9NRF8) | 0.002 | 0.01 | 0.015 | -0.028 | -0.009 | 0.011 | -0.041 | 0.058 | 0.012 | -0.044 |
| CLIP1 isoform 1 (UniProt P30622) | -0.011 | 0.016 | -0.011 | 0.034 | 0.034 | -0.03 | -0.055 | 0.02 | 0.021 | 0.008 |
| DMXL1 (UniProt Q9Y485) | 0.024 | 0.028 | -0.005 | 0.015 | -0.06 | 0.026 | -0.017 | -0.004 | 0.002 | 0.023 |
| CSDE1 isoform 4 (UniProt O75534) | -0.002 | 0.004 | 0.01 | -0.083 | -0.041 | 0.028 | 0.069 | -0.066 | 0.003 | -0.018 |
| COL6A5 (UniProt A8TX70) | 0.073 | 0.041 | 0.09 | 0.078 | -0.044 | -0.055 | -0.834 (active) | 0.374 | -0.048 | -0.03 |
| COX20 isoform 2 (UniProt Q5RI15) | 0.011 | -0.011 | -0.329 | 0.144 | 0.021 | -0.015 | 0.623 (active) | -0.232 | -0.015 | 0.001 |
| DMAC2L (UniProt Q99766) | 0.002 | 0.026 | 0.065 | 0.075 | -0.028 | 0.021 | -0.017 | 0.053 | 0.058 | -0.012 |
| DCP2 (UniProt Q8IU60) | -0.05 | -0.038 | 0.014 | 0.016 | -0.061 | -0.028 | 0.059 | -0.13 | -0.023 | -0.01 |
| COG4 (UniProt Q9H9E3) | 0.018 | 0.047 | 0.085 | -0.048 | -0.088 | 0.024 | 0.005 | -0.125 | 0.055 | 0.05 |
| DNAAF5 (UniProt Q86Y56) | -0.006 | -0.007 | 0.03 | -0.062 | -0.06 | 0.047 | -0.035 | -0.049 | 0.04 | 0.044 |
| CLCN3 (UniProt P51790) | -0.096 | -0.076 | 0.014 | -0.178 | -0.025 | 0.034 | 0.009 | 0.004 | 0.01 | -0.017 |
| CMBL (UniProt Q96DG6) | -0.053 | -0.027 | -0.026 | 0.081 | 0.183 | 0.004 | -0.174 | 0.129 | -0.016 | -0.015 |
| DOCK10 (UniProt Q96BY6) | 0.095 | -0.008 | -0.054 | 0.085 | 0.027 | 0.043 | -0.747 (active) | 0.387 | 0.001 | 0.007 |
| CNIH4 (UniProt Q9P003) | 0.217 | 0.064 | 0.585 | 0.051 | -0.077 | -0.19 | – | – | 0.021 | 0.066 |

| Target | log2 fold change (vemurafenib) | log2 fold change [1] | log2 fold change (barasertib) | log2 fold change [2] | log2 fold change (volasertib) | log2 fold change [3] | log2 fold change [4] | log2 fold change [5] | log2 fold change (saracatinib) | log2 fold change (sotrastaurin) |
| --- | --- | --- | --- | --- | --- | --- | --- | --- | --- | --- |
| CUX1 isoform 2 (UniProt Q13948) | 0.013 | 0.084 | – | -0.087 | -0.001 | 0.019 | 0.06 | -0.34 | -0.054 | 0.081 |
| CSNK1G3 (UniProt Q9Y6M4) | -0.004 | -0.053 | -0.028 | – | 0.002 | 0.039 | -0.095 | 0.065 | 0.043 | 0.035 |
| CSTF2 (UniProt P33240) | 0.011 | -0.015 | 0.27 (active) | 0.062 | -0.012 | -0.037 | -0.053 | 0.042 | 0.007 | 0.038 |
| DICER1 (UniProt Q9UPY3) | -0.002 | 0.05 | 0.01 | 0.003 | -0.068 | 0.021 | 0.275 | 0.036 | 0.005 | -0.018 |
| DPY19L3 (UniProt Q6ZPD9) | 0.258 | 0.05 | 0.071 | 0.043 | -0.007 | – | – | – | – | 0.051 |
| CNTN4 (UniProt Q8IWV2) | 0.237 | 0.12 | 0.03 | 0.295 | 0.024 | -0.326 | -0.474 | 0.128 | – | -0.076 |
| CORO1A (UniProt P31146) | -0.021 | -0.001 | 0.013 | 0.025 | -0.035 | 0.11 | -0.113 | 0.021 | -0.169 | -0.007 |
| COG7 (UniProt P83436) | 0.003 | 0.018 | 0.017 | -0.054 | -0.076 | -0.003 | -0.209 | -0.019 | 0.05 | 0.039 |
| CSNK1D (UniProt P48730) | -0.04 | -0.044 | -0.092 | – | -0.191 | 0.025 | – | 0.255 | -0.039 | 0.058 |
| CHML (UniProt P26374) | 0.01 | 0.008 | 0.004 | 0.011 | 0.022 | -0.007 | -0.012 | 0.026 | -0.002 | 0.005 |
| DHRS1 (UniProt Q96LJ7) | 0.436 | 0.187 | 0.053 | -0.045 | 0.012 | -0.029 | -0.042 | -0.05 | 0.001 | 0.026 |
| DLD (UniProt P09622) | 0.007 | 0.003 | -0.032 | 0.032 | 0.057 | -0.018 | -0.071 | 0.04 | 0.009 | -0.015 |
| CSNK1E (UniProt P49674) | -0.013 | -0.038 | 0.029 | 0.135 | -0.01 | 0.11 | -0.013 | 0.237 | 0.069 | 0.061 |
| DAZAP1 (UniProt Q96EP5) | 0.036 | 0.043 | -0.017 | 0.016 | 0.011 | 0.065 | 0.129 | 0.032 | 0.003 | -0.109 |
| CUL1 (UniProt Q13616) | -0.008 | 0.001 | -0.011 | 0.034 | 0.029 | 0.004 | -0.013 | 0.029 | -0.023 | -0.029 |
| CYP24A1 (UniProt Q07973) | 0.065 | -0.01 | -0.055 | 0.166 | 0.006 | -0.212 | -0.499 (active) | 0.268 | 0.056 | 0 |
